Here are results for 30 compounds from ChEMBL document CHEMBL3988442, “University of Dundee, Small-Polar-MMV Screening Library” (2021).

The structures appear in SMILES notation. Some results are limits rather than exact numbers.

In the assay the target is T1, Methionyl-tRNA synthetase, putative (Leishmania donovani (strain BPK282A1)) (UniProt E9BF75).
T1 sequence (whole entry): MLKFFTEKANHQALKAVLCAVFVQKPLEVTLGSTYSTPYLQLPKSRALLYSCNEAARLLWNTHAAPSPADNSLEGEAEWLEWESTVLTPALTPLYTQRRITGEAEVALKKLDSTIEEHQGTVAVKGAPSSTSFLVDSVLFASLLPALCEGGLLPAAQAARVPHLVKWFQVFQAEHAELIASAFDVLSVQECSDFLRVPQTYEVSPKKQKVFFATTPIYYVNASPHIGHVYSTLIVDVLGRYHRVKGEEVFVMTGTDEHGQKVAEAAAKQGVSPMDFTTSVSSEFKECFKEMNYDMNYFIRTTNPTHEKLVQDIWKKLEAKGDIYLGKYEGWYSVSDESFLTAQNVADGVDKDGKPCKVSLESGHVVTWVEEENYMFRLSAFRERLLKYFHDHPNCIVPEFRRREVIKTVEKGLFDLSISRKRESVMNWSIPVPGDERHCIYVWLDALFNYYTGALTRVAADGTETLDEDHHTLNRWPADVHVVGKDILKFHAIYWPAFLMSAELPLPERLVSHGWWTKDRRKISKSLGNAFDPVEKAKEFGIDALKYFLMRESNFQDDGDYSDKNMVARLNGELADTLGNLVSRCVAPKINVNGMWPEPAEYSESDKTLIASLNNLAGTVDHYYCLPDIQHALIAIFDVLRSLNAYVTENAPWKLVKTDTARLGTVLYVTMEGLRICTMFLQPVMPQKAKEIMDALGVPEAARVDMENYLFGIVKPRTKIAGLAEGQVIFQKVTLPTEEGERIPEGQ
As to the kind of experiment: Leishmania donovani Methionine tRNA synthetase (LdMetRS):v7. Dose response assay. Details: conc 80 nM, time 150 minutes. The assay is classed as functional.

As for `Cc1sc2nc(-c3cccs3)nc(N(C)CC(=O)N3CCCC3)c2c1C`, the PXC50 (MAX_EFFECT 37.40458015) was below 4 and the PXC50 (MAX_EFFECT 42.06549118) was below 4.
Consider `Cc1nc(NCCN2CCNC2=O)c2ccsc2n1`, for which the PXC50 was below 4 (MAX_EFFECT 8.533333333) and below 4 (MAX_EFFECT 11.11111111).
In the case of `Cc1nc(N2CCCC(N)CC2)c2ccsc2n1` (stereo not given), the PXC50 reads like this: (MAX_EFFECT 0.0) below 4; (MAX_EFFECT 3.10880829) below 4.
Take `COc1ccccc1C1(CNc2nnc(C)c(C)c2C#N)CCOCC1`: the PXC50 is below 4 (MAX_EFFECT 9.85915493) and below 4 (MAX_EFFECT 18.33333333).
Take `Cc1nc(NCc2noc(C3CCCO3)n2)c2ccsc2n1` (stereo not given): the PXC50 runs as follows: (MAX_EFFECT 9.660574413) below 4; (MAX_EFFECT 12.53263708) below 4.
As to `Cc1nc(N(C)CC(=O)NC2CC2)c2c3c(sc2n1)CCCC3`, the PXC50 was below 4 (MAX_EFFECT 4.761904762) and below 4 (MAX_EFFECT 5.333333333).
In the case of `CN(C)CCNC(=O)c1ccc2ccc(N(C)CC3CC3)n2c1`, the PXC50 (MAX_EFFECT 42.17687075) was below 4 and the PXC50 (MAX_EFFECT 43.73831776) was below 4.
With `O=c1cc(NCCCNCc2c[nH]c3ccc(Br)cc23)[nH]c2ccccc12`, the PXC50 is, setting by setting: (BOTTOM 0.0, HILLSLOPE 1.551467474, MAX_EFFECT 106.0606061, TOP 104.4534441) 5.79; (BOTTOM 0.546192845, HILLSLOPE 1.22385612, MAX_EFFECT 106.0465116, TOP 107.4209254) 5.79.
The compound `COCCNc1nc(N2CCCC2)nc2sc3c(c12)CCCC3` had a PXC50 (MAX_EFFECT 20.83333333) below 4 and a PXC50 (MAX_EFFECT 36.40350877) below 4.
As to `CCOCCCNc1nc(-c2ccc(C)cc2)cc(C(F)(F)F)n1`, the PXC50 runs as follows: (MAX_EFFECT 5.102040816) below 4; (MAX_EFFECT 5.808080808) below 4.
Turning to `CNc1nc(C)nc(N2CCc3cc(C(=O)NCc4ccc(-c5nccn5C)cc4Cl)ccc32)n1`, the PXC50 is, setting by setting: (MAX_EFFECT 28.67132867) below 4; (MAX_EFFECT 30.23255814) below 4.
Consider `Cc1nc(N2CCNC(=O)CC2)c2c(CC(C)C)csc2n1`, for which the PXC50 reads like this: (MAX_EFFECT 6.557377049) below 4; (MAX_EFFECT 9.625668449) below 4.
`CN(C)C(=O)C1CCN(c2cncc(-n3cccn3)n2)CC1`: the PXC50 (MAX_EFFECT 5.700712589) is below 4 and the PXC50 (MAX_EFFECT 11.44366197) is below 4.
As to `Cc1nc(NCCC(=O)NC(C)C)c2c3c(sc2n1)CCC3`, the PXC50 is below 4 (MAX_EFFECT -1.058201058) and below 4 (MAX_EFFECT -2.133333333).
Take `CC(C)N1CCN(c2ccc3ccc(C(=O)NC4CCCC4)cn23)CC1`: the PXC50 was found to be 4.24 (BOTTOM 0.093, HILLSLOPE 1.274308059, MAX_EFFECT 67.28971963, TOP 100.0) and 4.24 (BOTTOM -1.582312145, HILLSLOPE 1.245531895, MAX_EFFECT 64.39909297, TOP 98.29335099).
Regarding `Cc1cc(C(=O)NC2CCCC2)cn2c(N3CCN(S(C)(=O)=O)CC3)ccc12`, the PXC50 by setting is: (BOTTOM 3.715191159, HILLSLOPE 1.052339001, MAX_EFFECT 54.38596491, TOP 65.94212945) 4.67; (MAX_EFFECT 46.875) below 4.
`Cc1nc(N2CCC(N3CCSCC3)CC2)c2ccsc2n1` yielded a PXC50 (MAX_EFFECT 8.29015544) below 4 and a PXC50 (MAX_EFFECT 9.042553191) below 4.
Take `Cc1nc(NCCNC(=O)c2ccccc2)c2c3c(sc2n1)CCCC3`: the PXC50 is, setting by setting: (MAX_EFFECT 14.39393939) below 4; (MAX_EFFECT 19.3877551) below 4.
Take `Cc1nc(N(C)CC(=O)N2CCCC2)c2c3c(sc2n1)CCCC3`: the PXC50 by setting is: (MAX_EFFECT 3.703703704) below 4; (MAX_EFFECT 3.733333333) below 4.
Take `OCc1ccc(Cl)cc1Cl`: the PXC50 is below 3 (MAX_EFFECT 13.11787072) and below 3 (MAX_EFFECT 18.35853132).
Consider `Cc1sc(C)c(C(F)(F)F)c1CNCCCNc1cc(=O)c2ccccc2[nH]1`, for which the PXC50 came to 5.58 (BOTTOM -1.155419978, HILLSLOPE 1.172834864, MAX_EFFECT 100.9302326, TOP 101.3032533) and 5.56 (BOTTOM -1.471807315, HILLSLOPE 1.111829353, MAX_EFFECT 101.8648019, TOP 104.5162556).
For the compound `COc1cccc(-c2cc(C(F)(F)F)nc(N3CCCC3)n2)c1`, the PXC50 runs as follows: (MAX_EFFECT 5.303030303) below 4; (MAX_EFFECT 7.142857143) below 4.
For `CCc1nc(NCCCC(=O)O)c2c3c(sc2n1)CCC3`, the PXC50 reads like this: (MAX_EFFECT 7.808564232) below 4; (MAX_EFFECT 8.905852417) below 4.
With `CCCC(=O)N1CCC(c2ncc3c(n2)CCNC3)CC1`, the PXC50 is below 4 (MAX_EFFECT 6.802721088) and below 4 (MAX_EFFECT 13.45794393).
Take `CCN(CC)c1ccc2ccc(C(=O)N(CCOC)CCOC)cn12`: the PXC50 reads like this: (MAX_EFFECT 40.55555556) below 4; (MAX_EFFECT 42.72300469) below 4.
For the compound `COc1cccc(-c2cc(C(F)(F)F)nc(N(C)C)n2)c1`, the PXC50 is below 4 (MAX_EFFECT 5.18134715) and below 4 (MAX_EFFECT 6.914893617).
On to `Cc1nc(N2CCN(CCO)CC2)c2c(-c3ccccc3)csc2n1`, for which the PXC50 is below 4 (MAX_EFFECT 6.12244898) and below 4 (MAX_EFFECT 9.848484848).
With `O=C(NC1CCCC1)c1ccc2ccc(N3CCCCC3)n2c1`, the PXC50 is, setting by setting: (MAX_EFFECT 36.52968037) below 4; (MAX_EFFECT 39.81132075) below 4.
Turning to `Cc1cc(Br)sc1CNCCCNc1cc(=O)c2ccccc2[nH]1`, the PXC50 (BOTTOM 0.0, HILLSLOPE 1.706331743, MAX_EFFECT 106.0465116, TOP 103.2080248) was 6.25 and the PXC50 (BOTTOM 0.0, HILLSLOPE 2.906661209, MAX_EFFECT 104.1958042, TOP 102.1210588) amounted to 6.14.
Consider `CNS(=O)(=O)c1cc(C(C)C)c(Br)cc1C(C)C`, for which the PXC50 is below 4 (MAX_EFFECT 9.649122807) and below 4 (MAX_EFFECT 14.58333333).
